Measurements reported in PubChem BioAssay (NCI).
Values joined by “and” are separate entries in the source; they are usually repeats but may differ in a detail not shown here. Equal values may be shown once. This is part of a sample that, as a whole, favours compounds with a hit. Of some 83,000 tested, about 20% had one in any assay.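 Plates (96-well) were seeded with cells, treated with compound at one concentration, and incubated for 48 hours before percent growth was determined.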 Active and inactive are the calls of the source. The calls were made as follows: active = growth percent below 10; inactive = the rest.

Columns and labels:
Assay in all cases: NCI-60 one-dose screen, 48 h (100 = growth as untreated, 0 = no growth, -100 = all killed)
[1] = system: MOLT-4 leukemia
[2] = system: SR leukemia; settings: 10 µM unless noted
[3] = system: RPMI-8226 leukemia
[4] = system: OVCAR-8 ovarian
[5] = system: OVCAR-5 ovarian
[6] = system: OVCAR-4 ovarian
[7] = system: SK-OV-3 ovarian
[8] = system: IGROV1 ovarian
[9] = system: OVCAR-3 ovarian
[10] = system: HS 578T breast
[11] = system: NCI/ADR-RES ovarian
[12] = system: T-47D breast
[13] = system: BT-549 breast
[14] = system: MDA-MB-435 melanoma
[15] = system: SW-620 colon
[16] = system: MCF7 breast
[17] = system: HCT-116 colon
[18] = system: HCC-2998 colon
[19] = system: KM12 colon

Measured: growth

CC1(C)S[C@H]2CC[C@H]3OC(=O)[C@@H]1N23
inactive: [1]; 10 µM unless noted 75.1% | [2] 92.6% | [3]; 10 µM unless noted 79.5% | [4]; 10 µM unless noted 102% | [5]; 10 µM unless noted 91.1% | [6]; 10 µM unless noted 97.2% | [7]; 10 µM unless noted 111% | [8]; 10 µM unless noted 39.4% | [9]; 10 µM unless noted 132% | [10]; 10 µM unless noted 112% | [11]; 10 µM unless noted 93.8% | [12]; 10 µM unless noted 104% | [13]; 10 µM unless noted 85.3% | [14]; 10 µM unless noted 93.3% | [15]; 10 µM unless noted 113% | [16]; 10 µM unless noted 103% | [17]; 10 µM unless noted 103% | [18]; 10 µM unless noted 97.7% | [19]; 10 µM unless noted 111%

CN1CCN(c2ccc(Cl)cc2)CC1
inactive: [1]; 10 µM unless noted 75.6% | [2] 56.2% | [3]; 10 µM unless noted 110% | [4]; 10 µM unless noted 72.5% | [5]; 10 µM unless noted 80.5% | [6]; 10 µM unless noted 98.6% | [7]; 10 µM unless noted 103% | [8]; 10 µM unless noted 68% | [9]; 10 µM unless noted 125% | [10]; 10 µM unless noted 101% | [11]; 10 µM unless noted 70.1% | [12]; 10 µM unless noted 90% | [13]; 10 µM unless noted 83.2% | [14]; 10 µM unless noted 97.8% | [15]; 10 µM unless noted 46.5% | [16]; 10 µM unless noted 62.6% | [17]; 10 µM unless noted 31.4% | [18]; 10 µM unless noted 105% | [19]; 10 µM unless noted 100%

C[C@]12CCc3sc(Nc4ccc(F)cc4)nc3C1=CC[C@@H]1[C@@H]2CC[C@]2(C)C(=O)CC[C@@H]12
active: [3]; 10 µM unless noted 2.21%
inactive: [1]; 10 µM unless noted 15.8% | [2] 19.5% | [4]; 10 µM unless noted 68.4% | [5]; 10 µM unless noted 100% | [6]; 10 µM unless noted 76.8% | [7]; 10 µM unless noted 90% | [8]; 10 µM unless noted 75.2% | [9]; 10 µM unless noted 24.1% | [10]; 10 µM unless noted 55.3% | [11]; 10 µM unless noted 80.3% | [12]; 10 µM unless noted 80% | [13]; 10 µM unless noted 43.8% | [14]; 10 µM unless noted 57% | [15]; 10 µM unless noted 35.4% | [16]; 10 µM unless noted 20% | [17]; 10 µM unless noted 17.7% | [18]; 10 µM unless noted 95.1% | [19]; 10 µM unless noted 72.2%

O=[N+]([O-])c1ccc2scc3c4ccccc4nc-3c2c1
active: [1]; 10 µM unless noted -11.7% | [3]; 10 µM unless noted -29.5% | [4]; 10 µM unless noted -62.3% | [5]; 10 µM unless noted -77.1% | [6]; 10 µM unless noted -88.5% | [8]; 10 µM unless noted -59% | [9]; 10 µM unless noted -99% | [10]; 10 µM unless noted -2.07% | [12]; 10 µM unless noted -24.3% | [14]; 10 µM unless noted -2.05% | [15]; 10 µM unless noted -76.4% | [16]; 10 µM unless noted -64.6% | [17]; 10 µM unless noted -98.7% | [19]; 10 µM unless noted 1.98%
inactive: [2] 15.9% | [7]; 10 µM unless noted 45.8% | [11]; 10 µM unless noted 10.7% | [13]; 10 µM unless noted 22.7% | [18]; 10 µM unless noted 95.7%

CC(=O)OCC1OC([S-])C(OC(C)=O)C(OC(C)=O)C1OC(C)=O.[Au+].c1ccc(CN2[CH-]N(Cc3ccccc3)C(c3ccccc3)=C2c2ccccc2)cc1
active: [1]; 4.75 µM 3.9% | [3]; 4.75 µM -20.5% | [3]; 10 µM -4.74% | [4]; 4.75 µM 3.93% | [7]; 4.75 µM -13.2% | [8]; 4.75 µM -33.7% | [8]; 10 µM -67.2% | [9]; 4.75 µM -44.3% | [9]; 10 µM -95.7% | [12]; 4.75 µM -20.3% | [12]; 10 µM -52.1% | [13]; 4.75 µM 7.95% | [14]; 4.75 µM 4.71% | [15]; 4.75 µM -33% | [15]; 10 µM -17.6% | [16]; 4.75 µM 0.0903% | [16]; 10 µM -66.1% | [17]; 4.75 µM -5.84% | [17]; 10 µM -16.6% | [18]; 10 µM -62.8% | [19]; 4.75 µM 6.84%
inactive: [1]; 10 µM 13.5% | [4]; 10 µM 22.3% | [5]; 4.75 µM 24.2% | [5]; 10 µM 72.2% | [6]; 4.75 µM 12.6% | [6]; 10 µM 34.2% | [7]; 10 µM 70.4% | [10]; 4.75 µM 10% | [10]; 10 µM 28.5% | [11]; 4.75 µM 53.3% | [11]; 10 µM 66.5% | [13]; 10 µM 12.6% | [14]; 10 µM 29.4% | [18]; 4.75 µM 16.7% | [19]; 10 µM 38%

Cc1cc[n+](CCc2ccccc2)cc1
inactive: [1]; 10 µM unless noted 90.4% and 101% | [2] 101% | [3]; 10 µM unless noted 115% | [4]; 10 µM unless noted 95.7% and 99.1% | [5]; 10 µM unless noted 88.3% and 116% | [6]; 10 µM unless noted 90.3% and 104% | [7]; 10 µM unless noted 116% and 115% | [8]; 10 µM unless noted 94.7% and 82.5% | [9]; 10 µM unless noted 104% and 118% | [10]; 10 µM unless noted 105% | [11]; 10 µM unless noted 91.2% and 111% | [12]; 10 µM unless noted 95.4% and 101% | [13]; 10 µM unless noted 104% and 107% | [14]; 10 µM unless noted 102% and 104% | [15]; 10 µM unless noted 101% and 117% | [16]; 10 µM unless noted 101% and 104% | [17]; 10 µM unless noted 91.2% and 103% | [18]; 10 µM unless noted 85.8% and 102% | [19]; 10 µM unless noted 105% and 107%
